# ssDAF12 agonist: activators of S. stercoralis DAF-12 nuclear receptor. HEK293 ssDAF-12/GRIP1 lit1-tk-luc reporter, luminescence; % of 3 µM dafachronic acid response. activation, % at 6.8 µM. actives 1% (n = 370,000). AID 652126;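 active = activation above the mean over all tested compounds plus 3 SD, cut at about 0.9% in these data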;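 note: 0% = DMSO-only wells and 100% = 3 µM delta7-dafachronic acid wells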
# hcDAF12 agonist: H. contortus DAF-12 activation, primary screen. activation, % at 6.8 µM. HEK293 hcDAF-12 lit1-tk-luc reporter, luminescence; 0% DMSO, 100% Δ7-dafachronic acid. actives 1.4% (n = 370,000);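 active = activation above the mean of all tested compounds plus 3 SD, cut at about 5.5% in these data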;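 note: 100% = response to 3 µM Δ7-dafachronic acid high control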
# DAX1 inh-1: inhibitors of human orphan nuclear receptor DAX1 (NR0B1); P51843; HEK293 Gal4-DAX1 luciferase reporter, luminescence; inhibition, % at 6.75 µM; actives 0.99% (n = 340,000); AID 504766;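 active = inhibition above the mean over all tested compounds plus 3 SD, cut at about 4.2% in these data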;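 note: 0% = DAX1-transfected cells with DMSO and 100% = empty-vector control cells with DMSO; inhibition shows as a rise in luminescence from relieved DAX1 repression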
# Target sequence (P51843 207-470 limits assumed): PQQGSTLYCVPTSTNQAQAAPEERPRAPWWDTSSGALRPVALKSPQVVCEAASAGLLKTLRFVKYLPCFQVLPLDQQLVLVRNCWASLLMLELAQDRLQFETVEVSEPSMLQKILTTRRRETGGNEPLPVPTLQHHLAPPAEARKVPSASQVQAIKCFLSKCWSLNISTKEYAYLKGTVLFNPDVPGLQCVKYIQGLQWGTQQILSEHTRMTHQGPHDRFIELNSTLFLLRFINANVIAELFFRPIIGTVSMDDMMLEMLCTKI
# DAX1 inh-2: inhibitors of DAX1 repression of SF-1 activated StAR promoter. HEK293T StAR-luciferase reporter, SF-1/DAX-1 repression relief. inhibition, % at 6.8 µM. actives 1.1% (n = 370,000). AID 652010;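 active = inhibition above the mean over all tested compounds plus 3 SD, cut at about 3.6% in these data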;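 note: 0% = DAX-1 cells with DMSO and 100% = cells lacking DAX-1 with DMSO; higher inhibition means more luminescence from relief of DAX-1 repression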
# hgDAF-12 ag: activates the H. glycines DAF-12 receptor ligand-binding domain | HEK293 GAL4-hgDAF12 UAS-luciferase reporter, agonist luminescence; normalized to butyrate control | activation, % at 6.8 µM | actives 1.8% (n = 370,000);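 active = activation above a cutoff set at the mean of all screened compounds plus 3 SD, cut at about 10% in these data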;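 note: 0% = DMSO wells and 100% = sodium butyrate wells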
# Active calls of the source: *; / = no result shown. Hits are enriched below; roughly 4.1% of the tested compounds scored in any of these assays.
SMILES,ssDAF12 agonist,hcDAF12 agonist,DAX1 inh-1,DAX1 inh-2,hgDAF-12 ag
CC1(C)Oc2ccc(NC(=O)c3ccco3)cc2O1,0,3,3,2,11*
Cc1ccc2[nH]c(C(=O)O)c(NC(=O)[C@@H]3C[C@@H]3c3ccccc3)c2c1,2.5*,3,1,0,2
Cc1c(Cl)cccc1S(=O)(=O)Nc1ccnn1C,-1,-1,4.3*,0,2
CCOC(=O)[C@]12CCCC=C1N(Cc1ccccc1)C(=O)[C@H](CC(=O)N1CCN(C(=O)c3ccco3)CC1)C2,-1,-1,/,1,-1
CC(C)N1CCc2c(-c3nc4ccccc4s3)csc2C1,-1,0,/,/,5
COc1ccc(C(=O)CC(=O)c2ccccc2)cc1,0,4,/,1,11*
COc1cccc(-c2csc(NC(C)=O)n2)c1,-1,0,1,1,11*
COCCNC(=O)C1(C)CCN(C(=O)c2ccc3c(c2)C(C)(C)CCC3(C)C)C1 (centres undefined),-1,-2,/,-1,0
CC1CCC/C(=N\NC(=O)Nc2ccccc2)C1 (centres undefined),-1,4,4.8*,0,4
COC(=O)c1cc(Nc2cc(C)c3c(O)cccc3n2)cc(C(=O)OC)c1,-2,-2,3,-1,-1
CCn1cc(Cl)c(C(=O)Nc2nccs2)n1,0,6.4*,1,1,1
Cc1ccc(/C=N/NC(=S)N2CCOCC2)cc1,0,4,1,2,12*
CCCCN1C(=O)N2Cc3cc(OC)ccc3C2CS1(=O)=O (centres undefined),-1,5.6*,/,1,11*
Cc1ccc(Cc2cnc(NC(=O)C3CCCO3)s2)cc1 (centres undefined),1.0*,4,1,4,13*
CCOC(=O)c1ccc(N=Cc2nc(-c3ccccc3)oc2OC(C)=O)cc1,-1,0,2,0,2
COc1ccc(C(=O)NNC(=O)c2cc3ccccc3cc2O)cc1,0,3,1,-1,0
CCc1nc2c(OCc3ccc(C#N)cc3)cccn2c1N(C)C(=O)c1ccc(C)cc1,-1,-1,/,-1,-2
COC(=O)[C@]12C[C@H](CC(=O)NCCCCc3ccccc3)C(=O)N(Cc3ccccc3)C1=C[C@H](C1CCCC1)O[C@@H]2C,-1,-2,/,-1,-1
Cc1cc(NCCCN2CCOCC2)n2nc(C)c(-c3ccccc3)c2n1,-1,-1,0,0,0
CCOC(=O)c1cnn2c(C)cc(-c3ccc(F)cc3)nc12,0,2,1,3,12*
COCCN1C(=O)CCC1(C)c1nnnn1-c1ccc2c(c1)OCCO2 (centres undefined),-1,1,/,1,3
O=C(COc1ccc(Cl)cc1)NNC(=O)c1ccc2c(=O)n3c(nc2c1)CCC3,-1,0,-1,4.1*,-2
COC(=O)CCCC[C@@H]1O[C@H](CCc2ccccc2)Cc2[nH][nH]c(=O)c21,-1,3,/,-1,-4
CCc1ccc(NC(=O)CSc2nnc(Cc3cccn3C)n2-c2ccc(OC)cc2)cc1,0,0,4.7*,1,-2
CCc1ccc(O)c(-c2cc(C(=O)Nc3cccnc3)[nH]n2)c1,0,1,1,3.8*,12*
SMILES,ssDAF12 agonist,hcDAF12 agonist,DAX1 inh-1,DAX1 inh-2,hgDAF-12 ag
Cc1cc(-c2nnc(CCC(=O)NCc3cccc(C(F)(F)F)c3)o2)no1,0,0,0,-1,3
Cc1nc2scc(-c3cccs3)c2c(=O)[nH]1,-1,-1,0,-1,-2
O=C(NCCOC(=O)Nc1cccc2ccccc12)OCc1ccccc1,0,-1,0,-2,0
O=C(NC(=S)NC1CCCCCC1)c1cncc(Br)c1,-1,2,1,2,11*
O=C(NN=C1C2CC3CC(C2)CC1C3)c1ccccc1O,-1,0,0,2,0
CC(CN1CCCCC1)OC(=O)c1ccc2c(c1)OCCO2 (centres undefined),0,4,0,1,7
CSc1nnc(SCC2=NNC(=O)SC2)s1,0.9*,-1,0,0,1
CC(C)N1C(=O)C(=O)N(CC(=O)N2c3ccccc3CC2C)C1=O (centres undefined),-1,0,-1,-1,2
